The record followed here is PubChem BioAssay (NCI).

Each structure is given as a SMILES string. Compounds without any hit were thinned out: in the full panel of roughly 83,000, 20% have a hit.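 For each line, cells grew in 96-well plates with the test compound present at a single concentration for 48 hours.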 Values without a mark were called inactive. The source made the active and inactive calls. Rule for the calls: active = growth percent below 10; inactive = the rest.

Experiment in all cases: NCI-60 one-dose screen, 48 h (100 = growth as untreated, 0 = no growth, -100 = all killed)
Holding throughout (conditions): 10 µM unless noted

Experiment [1] has as its system DU-145 prostate.
For experiment [2], the system named is K-562 leukemia.
The subject of experiment [3] is MALME-3M melanoma.
Experiment [4] has as its system MDA-MB-231 breast.
Experiment [5] relates to RXF 393 renal.
Experiment [6] relates to SF-268 CNS.
For experiment [7], the system named is SF-295 CNS.
Experiment [8] deals with SF-539 CNS.
Experiment [9] relates to UACC-257 melanoma.
For experiment [10], the system named is HCT-15 colon.
Experiment [11] deals with HT29 colon.
For experiment [12], the system named is SNB-75 CNS.
The subject of experiment [13] is SNB-19 CNS.
Experiment [14] concerns U251 CNS.
For experiment [15], the system named is PC-3 prostate.
Experiment [16] deals with SK-MEL-5 melanoma.
The subject of experiment [17] is UACC-62 melanoma.
Experiment [18] has as its system SK-MEL-28 melanoma.
Experiment [19] deals with LOX IMVI melanoma.

For the compound `O=C(/C=C/c1ccc(Oc2ccc(Br)cc2)cc1)c1ccc(Br)cc1`, the growth in [1] was 102%; in [2], 91.8%; in experiment [3], 98%; in experiment [4] it was 101%; in experiment [5], 100%; in [6], 101%. For the same compound, the growth was 100% in experiment [7]; 102% in experiment [8]; 98.1% in experiment [9]; 98.5% in [10]; 100% in experiment [11]; 90.7% in experiment [12]. The growth in experiment [13] is 97.6%; in experiment [14], 95%; in experiment [15] it was 100%; in [16], 102%; in experiment [17], 91.4%; in experiment [18], 105%.

Regarding `Nc1nc(NC(=O)Nc2ccc(C(=O)O)cc2)nn1-c1ccc(S(N)(=O)=O)cc1`, the growth was 97.3% in [1]; 102% in [2]; 85.7% in experiment [3]; 75.3% in experiment [4]; 94.1% in experiment [5]; 95.1% in experiment [6]. Also, the growth in experiment [7] is 104%; in [8] it was 95.9%; in experiment [9], 89.9%; in [10], 105%; in experiment [11], 105%; in experiment [12] it was 90.4%. In addition, the growth in experiment [14] was 93.2%; in experiment [15], 83.6%; in [16] it was 96.1%; in [17], 96.2%; in experiment [19] it was 98.8%; in experiment [18] it was 100%.

Take `O=C1/C(=C2\SC(=S)N(C3CC3)C2=O)SC(=S)N1C1CC1`: the growth is 105% in [1]; 103% in [2]; 99.2% in experiment [3]; 101% in experiment [4]; 97.3% in [5]; 95.1% in experiment [6]. The growth is 98.6% in experiment [7]; 103% in experiment [8]; 94.9% in [9]; 101% in [10]; 107% in [11]; 81.9% in experiment [12]. Further, the growth was 99.2% in [13]; 99.6% in [14]; 92% in experiment [15]; 97.4% in [16]; 94.6% in experiment [17]; 88.8% in experiment [19]. Further, in experiment [18], the growth is 106%.

Consider `COC(=O)CC[C@@H]1O[C@@H](c2ccc(F)cc2)[C@@H](O)[C@H]1O`, for which the growth in [1] was 112%; in experiment [2], 109%; in experiment [3], 101%; in experiment [4] it was 117%; in experiment [5] it was 112%; in experiment [6], 103%. For the same compound, the growth is 104% in experiment [7]; 102% in experiment [8]; 107% in experiment [9]; 105% in experiment [10]; 108% in [11]; 90.1% in experiment [12]. Further, the growth in experiment [13] is 108%; in [14] it was 109%; in [15], 96.8%; in experiment [16] it was 95.7%; in experiment [17] it was 106%; in experiment [19], 99.8%. For the same compound, in experiment [18], the growth is 102%.

With `COc1cc(NC(=O)c2cncnc2Nc2ccc3c(ccn3Cc3ccccn3)c2)cc(OC)c1`, the growth in experiment [1] was 65.4%; in [2], 17.1%; in experiment [3], 44.7%; in [4], 50.6%; in experiment [5] it was 42%; in experiment [6], 63.1%. Also, the growth in experiment [7] is 35%; in [8], 48.2%; in [9], 68%; in [10] it was 30.7%; in experiment [11], 11.7%; in experiment [12], -3.17% (active). Moreover, the growth in experiment [13] was 58.3%; in experiment [14], 45.9%; in experiment [15], 38.2%; in [16] it was 35.4%; in experiment [17], 58.1%; in experiment [19], 39.9%. Further, the growth in experiment [18] is 63.8%.

For the compound `COc1cccc(/C=C/C(=O)c2cccc(Nc3nc(Nc4ccccc4)nc(Nc4ccccc4)n3)c2)c1`, the growth in experiment [1] is 85.5%; in experiment [2], 59.4%; in [3] it was 107%; in experiment [4], 84.6%; in experiment [5], -38.8% (active); in experiment [6] it was 95.3%. In addition, the growth is 71.4% in [7]; 96.5% in experiment [8]; 114% in experiment [9]; 73.4% in experiment [10]; 65.8% in experiment [11]; 71.8% in experiment [12]. The growth in experiment [13] was 102%; in experiment [15], 73.5%; in experiment [16], 77.9%; in experiment [17] it was 92%; in experiment [18] it was 112%.

Regarding `COc1cc(-c2nc3sccn3c2-c2ccnc(NCCNS(=O)(=O)c3ccc(Cl)cc3)n2)ccc1F`, the growth in experiment [1] is 32.3%; in experiment [2], 13.6%; in experiment [3] it was 31.3%; in [4] it was 69%; in experiment [5], 33.2%; in [6], 30.6%. Further, the growth in experiment [7] was 40.5%; in experiment [8], 80%; in [9] it was 45.1%; in experiment [10], 20.6%; in experiment [11], 22.8%; in experiment [12] it was 85.6%. In addition, the growth in [13] is 78.8%; in experiment [14], 55.6%; in experiment [15] it was 13.1%; in experiment [16] it was -14.7% (active); in [17], -45.3% (active); in experiment [19] it was 19.2%. Further, the growth in [18] is 44.9%.

For the compound `CC1=CC(c2ccco2)=C2C(N)=NNC2N1` (stereo not drawn), the growth in experiment [1] is 110%; in experiment [2], 99.6%; in [3], 92.5%; in experiment [4] it was 92.1%; in experiment [5], 119%; in [6], 98.7%. In addition, the growth was 98.2% in experiment [7]; 81.1% in experiment [8]; 102% in [9]; 99.7% in experiment [10]; 104% in experiment [11]; 64% in [12]. The growth in experiment [13] is 92.9%; in experiment [14] it was 96.8%; in experiment [15], 101%; in experiment [16], 101%; in experiment [17] it was 89.3%; in experiment [19], 98.3%. Moreover, in experiment [18], the growth is 96.5%.
